These results are taken from the supplement of paper PMC6331611.

± gives the standard deviation of the averaged measurements. Over roughly 1,600 compounds, “normalized growth (OD600, IQM-normalized) in LPM” has its median near 1; the lowest 2% begin near 0.014. The entries come from a sample that favours the lowest values as a whole.

The assay deals with Salmonella enterica serovar Typhimurium SL1344. As to the kind of experiment: normalized growth (OD600, IQM-normalized) in LPM (fraction of plate interquartile mean); higher = more bacterial growth (less inhibition). The conditions noted are these: LPM pH 5.8; 10 µM; 16 h.
`Oc1cc(Cl)ccc1Oc1ccc(Cl)cc1Cl`: the normalized growth was 0.00811 ± 0.00016.
With `Oc1ccc2c3c1O[C@H]1[C@@H](O)CC[C@@]4(O)[C@@H](C2)N(CC2CCC2)CC[C@]314`, the normalized growth stood at 0.92 ± 0.12.
Next, `CC(C)=CC1C(C(=O)OCc2cccc(Oc3ccccc3)c2)C1(C)C` (stereo not given): 0.894 ± 0.04; `O=C1CCO1`: 0.959 ± 0.039.
Next, `Oc1ccc(Cl)cc1`: 0.971 ± 0.012; `C[CH2][Hg][S]c1ccccc1C(=O)[O-].[Na+]`: 0.00984 ± 0.0003; `Cc1ccc(O)cc1.Cc1cccc(O)c1.Cc1ccccc1O`: 0.955 ± 0.19.
Compound `CC(C)C[C@H]1C(=O)N2CCC[C@H]2[C@]2(O)O[C@](NC(=O)[C@@H]3C=C4c5cccc6[nH]c(Br)c(c56)C[C@H]4N(C)C3)(C(C)C)C(=O)N12` registered a normalized growth of 0.947 ± 0.03.
`CC(=O)[O][Hg][c]1ccccc1` displayed a normalized growth of 0.0096 ± 0.00029.
In turn, `NC(=O)C[S+]([O-])C(c1ccccc1)c1ccccc1` (stereo not given) showed a normalized growth of 0.865 ± 0.082.
Next, `[O-][n+]1ccccc1[S-].[O-][n+]1ccccc1[S-].[Zn+2]`: 0.00799 ± 0.00024; `CCOP(=S)(OCC)Oc1nc(Cl)c(Cl)cc1Cl`: 1.33 ± 0.11.
For the compound `Oc1noc2c1CCNC2`, the normalized growth was 0.948 ± 0.041.
As to `CC(Cc1ccc(O)cc1)NCC(O)c1cc(O)cc(O)c1` (stereo not given), the normalized growth turned out to be 1.087 ± 0.0059.
Then `CC(C)(O)C(Cl)(Cl)Cl`, with 1 ± 0.032; and `C[N+]12CCC(CC1)C(OC(=O)C(O)(c1ccccc1)c1ccccc1)C2` (stereo not given), with 1.05 ± 0.026; and `Oc1ccc(Cl)cc1Cc1cc(Cl)ccc1O`, with 0.895 ± 0.086.
Turning to `C[N+]1(C)CCCC(OC(=O)C(O)(c2ccccc2)c2ccccc2)C1` (stereo not given), the normalized growth was 1.1 ± 0.011.
As to `CCCCOC(=O)c1ccccc1C(=O)OCCCC`, the normalized growth stood at 1.363 ± 0.0046.
`NP(N)(=O)NC(=O)c1ccc(F)cc1` yielded a normalized growth of 1.06 ± 0.017.
Regarding `O=[N+]([O-])C(Br)(CO)CO`, the normalized growth worked out at 0.786 ± 0.02.
`CC[C@H]1CN2CC[C@H]1C[C@@H]2[C@@H](O)c1ccnc2ccc(OC)cc12` came in with a normalized growth of 0.912 ± 0.022.
In turn, `CCn1cc(C(=O)O)c(=O)c2cc3c(cc21)OCO3` gave a normalized growth of 0.00952 ± 0.00073.
Turning to `O=[N+]([O-])O[C@@H]1CO[C@H]2[C@@H]1OC[C@@H]2O`, the normalized growth came to 1.11 ± 0.026.
On to `O=C([O-])Cc1ccccc1.[Na+]`, for which the normalized growth was 1.14 ± 0.026.
